# From PubChem
# Only some compounds are listed: those with a hit (about 5.7% of all), similar ones and a draw of the others.
# ssDAF12 agonist = S. stercoralis DAF-12 nuclear receptor activators, primary screen, cell-based, luminescence, HEK293, GRIP1 co-expression, lit1-tk-luc. Nuclear hormone receptor DAF-12 (Strongyloides stercoralis). HEK293 ssDAF-12/GRIP1 lit1-tk-luc reporter; % of 3 µM dafachronic acid response. activation, % at 6.8 µM. 370,000 tested, 1% active. AID 652126, 2013;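 active = activation above the mean over all tested compounds plus 3 SD, cut at about 0.9% in these data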;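 note: 0% = DMSO-only wells and 100% = 3 µM delta7-dafachronic acid wells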
# AHR act = AHR activators, primary screen, cell-based, luminescence, luciferase reporter, human; Aryl hydrocarbon receptor (Homo sapiens), P35869; AHR-responsive luciferase reporter cells; activation, % at 5 µM; 320,000 tested, 2.5% active; AID 2796, 2010; in the data active = activation above about 47%;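 note: 0% = vehicle wells and 100% = reference agonist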
# DAX1 inh-1 = DAX1 (NR0B1) inhibitors on StAR promoter, primary screen, cell-based, luminescence, SF-1 (NR5A1), full-length DAX-1 | AID 652010, 2013 | 370,000 tested, 1.1% active | inhibition, % at 6.8 µM | HEK293T StAR-luciferase reporter, SF-1/DAX-1 repression relief;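 active = inhibition above the mean over all tested compounds plus 3 SD, cut at about 3.6% in these data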;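 note: 0% = DAX-1 cells with DMSO and 100% = cells lacking DAX-1 with DMSO; higher inhibition means more luminescence from relief of DAX-1 repression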
# DAX1 inh-2 = DAX1 (NR0B1) inhibitors, primary screen, cell-based, HEK293, Gal4-DAX1, luciferase luminescence. 340,000 tested, 0.99% active. inhibition, % at 6.75 µM. HEK293 Gal4-DAX1 luciferase reporter. Nuclear receptor subfamily 0 group B member 1 (Homo sapiens), P51843;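 active = inhibition above the mean over all tested compounds plus 3 SD, cut at about 4.2% in these data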;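 note: 0% = DAX1-transfected cells with DMSO and 100% = empty-vector control cells with DMSO; inhibition shows as a rise in luminescence from relieved DAX1 repression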
# Target sequence (P51843 207-470 limits assumed): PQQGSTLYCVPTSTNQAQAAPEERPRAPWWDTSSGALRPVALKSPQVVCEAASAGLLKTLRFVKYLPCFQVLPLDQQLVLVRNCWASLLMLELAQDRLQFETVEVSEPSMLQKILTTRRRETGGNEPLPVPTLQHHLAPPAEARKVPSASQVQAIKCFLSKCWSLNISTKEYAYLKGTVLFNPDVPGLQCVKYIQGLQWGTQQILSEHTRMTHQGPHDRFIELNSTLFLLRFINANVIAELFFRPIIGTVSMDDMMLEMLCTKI
# hcDAF-12 act = H. contortus DAF-12 nuclear receptor activators, primary screen, cell-based, luminescence, HEK293, lit1-tk-luc reporter. HEK293 hcDAF-12 lit1-tk-luc reporter; 0% DMSO, 100% Δ7-dafachronic acid. activation, % at 6.8 µM. 370,000 tested, 1.4% active. AID 652067, 2013;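 active = activation above the mean of all tested compounds plus 3 SD, cut at about 5.5% in these data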;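 note: 100% = response to 3 µM Δ7-dafachronic acid high control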
# hgDAF-12 ag = H. glycines DAF-12 receptor agonists, primary screen, cell-based, luminescence, HEK293, GAL4 fusion, UAS-luciferase | HEK293 GAL4-hgDAF12 UAS-luciferase reporter, agonist luminescence; normalized to butyrate control | activation, % at 6.8 µM | 370,000 tested, 1.8% active;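 active = activation above a cutoff set at the mean of all screened compounds plus 3 SD, cut at about 10% in these data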;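 note: 0% = DMSO wells and 100% = sodium butyrate wells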
# Starred values were filed as active, the others as inactive; nt = no result shown; ! = not confirmed by another sample.
SMILES,ssDAF12 agonist,AHR act,DAX1 inh-1,DAX1 inh-2,hcDAF-12 act,hgDAF-12 ag
COc1ccc2[nH]c3c(c2c1)CCNC3=O,-2,11,0,1,1,11*
COc1ccc(CC(=O)Nc2nc(OCC(F)(F)F)cnc2-c2ccc(Cl)cc2Cl)cc1,-1,nt,-1,nt,-2,-4
Cc1ncsc1C(=O)Nc1nc2c(s1)CCCC2,0,27,3,2,3,13*
Cc1cc(C)c(C)c(OCCCn2ccnc2)c1,-1,58*,-1,0,-1,0
Nn1c(SCc2cccc(F)c2)nnc1-c1cccnc1,1.1*,7,0,5.7*,-1,2
Cc1ccc(C(=O)NCc2cccs2)cc1S(=O)(=O)N1CCCCC1,1.2*,0,0,-1,-1,0
CCCC(=O)N(CCN1CCOCC1)c1nc2c(F)cc(F)cc2s1,-1,5,4.0*,2,2,5
COc1ccc(S[C@]2(C(=O)N(C)C)CC(=O)N(C(=O)c3ccccc3)[C@@H]2c2ccc(OC)cc2)cc1,-1,nt,-2,nt,-1,-3
CCCc1nnc(SCC(=O)N2CCCCC2C)n1CC1CCCO1 (configuration not stated),-1,-1,0,0,-2,1
CCOC(=O)c1cc(C(C)(C)C)oc1CNC(=O)c1c(C)oc2c1CCCC2,-1,1,0,0,-2,-3
Cc1ccc(/C=N/NC(=O)CNC(=O)c2cccc([N+](=O)[O-])c2C)o1,-1,6,1,0,-1,-2
CCOc1ccc(-n2c(SCC(=O)Nc3ccc4c(c3)OCCO4)nnc2-c2ccncc2)cc1,-2,nt,-2,nt,-1,-5
O=C(CSc1nnc(SCC(=O)c2ccco2)s1)c1ccco1,0,3,-1,-1,2,-1
CO[C@@H]1CN(C)C(=O)c2cc(NC(=O)NC3CCCCC3)ccc2OC[C@@H](C)N(CC2CCOCC2)C[C@@H]1C,0,nt,-1,nt,0,-1
Fc1ccc2cc(-c3ccccc3F)ncc2c1,0,76*,1,2,3,6
Clc1cccc(Cl)c1COc1ccccc1CNn1cnnc1,-1,59*,0,1,1,-2
Cc1cc(CNC(=O)c2ccc3nc(Cc4ccccc4F)oc3c2)nn1C,-1,9,2,2,2,12*
CCCNc1nc(C)nc2c1cnn2CCc1ccccc1,-1,68*,1,0,-1,4
O=C(CCCOc1ccccc1)Nc1ccc(Cl)cn1,-1,1,-1,0,0,7
O=C(OCCc1ccccc1)c1cc(O)c(O)c(O)c1,0,2,2,1,6.2*,-2
Cc1cc(O)ccc1N=Cc1c(C(F)(F)F)[nH][nH]c1=O,-1,11,-1,4.4*,0,-1
O=C(NN=C1c2ccccc2-c2ccccc21)c1ccccc1,-2,59*,1,2,2,7
O=c1oc(Nc2ccc(F)cc2)nc2ccccc12,-1,4,1,0,5,8
COc1ccc(C(=O)COC(=O)c2cc(=O)[nH]c3ccccc23)c(OC)c1,1.0*,2,4,0,3,5
COC(=O)c1[nH]c2ccc(C)cc2c1NC(=O)Oc1ccccc1,0,54*,1,1,4,7
SMILES,ssDAF12 agonist,AHR act,DAX1 inh-1,DAX1 inh-2,hcDAF-12 act,hgDAF-12 ag
CCOP(=O)(OCC)c1ccc2c(c1)C(=O)c1ccccc1-2,-1,nt,nt,nt,-2,4
Cc1[nH]ccc2c1[nH]c1cc(=O)ccc12,-2,71*,0,-1,0,9
O=C(O)COc1ccc(/C=N/NC(=O)c2ccccc2Br)cc1,nt,11,nt,0,nt,nt
O=C(Nc1ccc2oc(-c3ccncc3)nc2c1)c1ccco1,-1,-6,0,-1,1,2
CCCC(=O)Nc1cc(C)c2c(=O)oc3ccccc3c2n1,-1,53*,1,0,0,-3
Cn1c(-c2ccccc2[N+](=O)[O-])[n+](C)c2ccccc21,0,0,-1,5.0*,0,-2
CCC(CO)Oc1cc(NC(=O)c2ccccc2Cl)c2ncn(C(C)C)c2c1 (configuration not stated),-2,1,-1,-1,-1,-3
c1ccc(C[n+]2csc3ccccc32)cc1,1.1*,5,1,1,2,3
Cc1ccc(C(=O)Nc2ccc(F)cc2)o1,-1,3,0,0,2,5
O=C(Nc1ccc2c(c1)OCCO2)c1cncc(Br)c1,0,18,2,1,3,11*
CC1CC(C)CN(CCCNC(=O)c2ccc3nc(N4CCCCC4)sc3c2)C1 (configuration not stated),-1,13,2,0,4,3
COc1ccc(Cl)cc1N1C(=NC(=O)C2CCCCC2)SC2CS(=O)(=O)CC21 (configuration not stated),0,1,0,2,-2,0
N#C/C(=N\Nc1ccccc1F)C(=N)N1CCCCC1,0,32,3,2,5,11*
COc1ccccc1C(=O)c1nc2ccccc2n1C,-1,62*,0,-2,-2,2
COc1ccc(Nc2nc(-c3ccc(OC)cc3)c(CCC(=O)O)s2)cc1,-1,2,1,0,1,4
Cc1ccc(C(=O)Nc2nc(=O)[nH]s2)cc1,-1,2,0,4.4*!,0,1
O=C(CCNC(=O)c1ccc([N+](=O)[O-])cc1)NCc1ccccc1,0,nt,-1,1,0,2
